In PubChem BioAssay AID651820 (National Center for Advancing Translational Sciences (NCATS), 2012):
About 12,000 (3.5%) of roughly 340,000 compounds were called active. About 18% were inconclusive and are not listed. Many of the other results were omitted from the sample, so actives are more common in it than they were. More than one record can exist for a structure, and the calls need not agree. Values without a mark were called inactive. Calls come from the whole dose curve; as a rule, active = well fitted inhibition curve with a large enough effect; inconclusive = small, poorly fitted or top-dose-only effect, or another doubt; inactive = no such curve, though single readings can be large or run the other way.

assay: qHTS Assay for Inhibitors of Hepatitis C Virus (HCV); conditions: Huh7.5.1 HCVcc-Cre infection, luciferase reporter, 44 h; series mostly up to 41.8 µM; activity change, negative = inhibition: at the top concentration
Method in brief: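 Antiviral activity was scored by luciferase reporter output from cells infected with HCVcc-Cre (~0.5 moi) in presence of compound, 44 h infection period, cells seeded 1,000/well 4 h prior.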
% is set by controls: 0 for no effect and ±100 for the full control effect; potency is the fitted concentration of half-maximal effect.

Compound | Potency | activity change, negative = inhibition
CC(=NNC(=O)c1ccncc1)c1ccc(Cl)c(Cl)c1 | – | -8.61%
CC(=O)Oc1cc2c(C(=O)NCCN3CCOCC3)c(C)oc2c2ccccc12 | 10 µM (active) | –
CC1(C)CC[C@@]2(C(=O)O)C(C1)C1=CCC3[C@@]4(C)CC[C@H](O)C(C)(C)C4CC[C@@]3(C)[C@]1(C)C[C@H]2O (some centres not stated) | – | 16.8%
COc1ccc(CNc2nc3c(c(=O)[nH]c(=O)n3C)n2Cc2ccccc2)cc1 | – | -2.18%
NCCN1CCN2C(=O)CN(C(=O)c3ccccc3)CC12 (configuration not stated) | – | -0.729%
O=C(CN1C2=NCCN2c2ccccc21)c1cccs1 | – | -31.7%
CCCCCC(O)c1cccc(OCc2ccc3ccccc3n2)c1 (configuration not stated) | 14.1 µM (active) | 0.332% [at 8.37 µM]
CCCCn1c(=O)c(C(C)=O)c(O)c2ccccc21 | – | 1.24%
NS(=O)(=O)c1ccc(CCNC(=O)CN2C(=O)c3ccccc3S2(=O)=O)cc1 | – | 2.87%
O=C(NCC1(N2CCCCC2)CCCCC1)c1cccc(S(=O)(=O)Nc2ccccc2Cl)c1 | – | 15.5%
CC(=O)c1cccc(NC(=O)c2cc(C)nn2-c2ccccc2)c1 | – | 24.4%
Cc1ccc(S(=O)(=O)N(C)c2ccc(OCC(=O)OCc3ccc(C#N)cc3)cc2)cc1 | – | 25.2%
Clc1cccc(-c2nc(NCC3CCCO3)c3ccccc3n2)c1 (configuration not stated) | – | -57.3%
COCCN(C(=O)C(C)N1C(=O)c2ccccc2C1=O)c1c(N)n(CC(C)C)c(=O)[nH]c1=O (configuration not stated) | – | 30.2%
O=C(Nc1cc(-c2nn(CC(=O)N3CCCCC3)c(=O)c3ccccc23)ccc1N1CCOCC1)c1ccc(Cl)cc1 | – | -11.3%
COCOc1cc(O)c(C(=O)/C=C/c2ccc(OCOC)c(OCOC)c2)c(OCOC)c1 | 7.94 µM (active) | –
CC(C)CN(C(=O)COC(=O)c1ccc2ccccc2c1)c1c(N)n(Cc2ccccc2)c(=O)[nH]c1=O | – | -2.77%
Cc1n[nH]c(=O)c2c(NC(=O)CSc3cc(Cl)ccc3Cl)oc(C)c12 | – | 2.48%
COc1cccc(C(O)c2nc3ccccc3n2C)c1 (configuration not stated) | – | 11.2%
CC1CCN(c2ccc([N+](=O)[O-])c(SCCO)c2)CC1 | 10 µM (active) | –
CN=C(Nc1cccc(S(=O)(=O)N2CCOCC2)c1)c1ccccc1 | – | -0.947%
CCCCOc1ccc(C(=O)NCC(=O)OCC(=O)c2c(N)n(C)c(=O)n(C)c2=O)cc1 | – | 8%
COc1ccc(NC(=O)CN(C)C(=O)CC2CCCCC2)cc1 | – | -17.7%
O=C(NCCc1ccc(F)cc1)c1ccc2nccnc2c1 | – | -8.35%
CSc1ccccc1NC(=O)COC(=O)CCCOc1ccc(C)cc1 | – | 26%
CC(OC(=O)c1c(F)cccc1F)C(=O)NCCC1=CCCCC1 (configuration not stated) | – | 4.45%

Compound | Potency | activity change, negative = inhibition
O=[N+]([O-])c1ccc(COc2ccccc2CN2CCOCC2)cc1 | – | -17.2% [at 8.37 µM]
OCCN1CCN(c2nnc(-c3ccccc3)c3ccccc23)CC1 | – | -0.988%
O=C(CN1C(=O)C2C3CCC(C3)C2C1=O)Oc1ccc2ccccc2c1 (configuration not stated) | – | 16.3%
O=C(CCC(=O)c1cccs1)Nc1nc2ccccc2s1 | – | -15%
COc1cc(CN2CCC(C(N)=O)CC2)ccc1OCc1ccccc1 | – | -7.93%
Cc1cccc(-n2c(=O)c3c(C)c(C)sc3n(CC(N)=O)c2=O)c1 | – | 6.73%
O=C(COc1coc(CN2CCN(c3ccccc3F)CC2)cc1=O)N1CCc2ccccc21 | – | 13.6% [at 8.37 µM]
O=S(=O)(O)c1nc2ccccc2n1Cc1ccc(Cl)cc1 | – | 28.9%
Clc1ccc(Cn2ncc3c(NCc4cccnc4)ncnc32)cc1 | 11.2 µM (active) | –
O=C(CNCc1cccs1)Nc1cc(S(=O)(=O)N2CCCC2)ccc1Cl | 10 µM (active) | –
CC(Nc1nc(N2CCCC2)nc2ccccc12)c1ccccc1 (configuration not stated) | 10 µM (active) | –
O=C(CCNS(=O)(=O)c1ccccc1)NCCCc1ccccc1 | – | -6.15%
C/C=C/c1ccc(OCCCCN2CCC(C)CC2)c(OC)c1 | 14.1 µM (active) | –
CC(=O)c1ccc2c(c1)c1ccccc1n2CC(C)C | 2.51 µM (active) | –
CSc1ccccc1NC(=O)c1cnc2sc(C)cn2c1=O | – | -27.8%
CC(C)(C)c1ccc(Oc2ccc(N)cc2)cc1 | 3.55 µM (active) | –
CCCN(CC1CC1)C(=S)NC(=O)c1ccccc1Br | – | 11.2%
CC(=O)N1CCc2c(sc(NC(=O)CCS(=O)(=O)c3ccc(C)cc3)c2C(N)=O)C1 | – | 11.6%
COc1cc(CNC2CCCC2)c(Br)cc1OCc1ccccc1 | 5.62 µM (active) | –
Cc1ccc(C)c(NS(=O)(=O)c2cc(Br)cnc2N)c1 | – | 3.9%
O=C(Nc1ccc(NC(=O)c2ccc3c(c2)OCO3)cc1)c1cccc(Cl)c1 | – | 3.43%
C=CC[C@@H](CC(=O)N[C@@H](CO)Cc1ccccc1)C(=O)N[C@H](COC(=O)[C@H](CC=C)CC(=O)OC(C)(C)C)Cc1ccccc1 | – | 22.3%
COc1ccc(NC(=O)CN(C)C(=O)c2cc(-c3ccc(C)o3)nc3ccccc23)cc1 | – | -21.8%
O=c1oc2ccccc2cc1-c1csc(Nc2ccc(O)cc2)n1 | 31.6 µM (active) | –
Cc1cc(Cl)ccc1OCCCC(=O)NCc1ccncc1 | – | -2.45%
CCCCNc1nc2c(c(=O)n(C)c(=O)n2C)n1Cc1cccc(OC)c1 | 6.31 µM (active) | –

Compound | Potency | activity change, negative = inhibition
Cc1noc(C)c1S(=O)(=O)N(C)C[C@H]1Oc2ccc(NC(=O)C3CCCCC3)cc2C(=O)N([C@H](C)CO)C[C@@H]1C | – | -2.1%
CCCCCCSc1ccc(-c2nc3ccc(Cl)cn3c2NCc2ccccc2)cc1 | – | 15.9%
CCOc1ccc(C(=O)CCC(=O)Nc2ccncc2)cc1 | – | 0.752%
CCOC(=O)CCCCCC(=O)Nc1ccc2c(c1)CC(=O)N([C@@H](C)CO)C[C@H](C)[C@@H](CN(C)Cc1ccccc1)O2 | – | 0.684%
COc1ccccc1N(C)S(=O)(=O)c1ccc(C(=O)N2CCC(C(N)=O)CC2)cc1 | – | -10.2%
CC(C(=O)NC1CCCC1)N1CCN(S(=O)(=O)c2ccccc2Cl)CC1 (configuration not stated) | – | 9.79%
Cn1c(N)cc(=O)n(C)c1=S | – | 12%
O=C(COC(=O)c1ccc(O)cc1O)NNC(=O)c1cccs1 | – | 38.1%
COc1ccc(Cl)cc1NC(=O)CN(C)C(=O)c1ccc2n[nH]nc2c1 | – | -1.24%
Cc1cc(C(=O)NC2CCCc3c2cnn3-c2cccc(C)c2C)c(C)o1 (configuration not stated) | 10 µM (active) | –
COc1ccc(/C=C/C(=O)OCC(=O)N2CCN(S(=O)(=O)c3ccc(C)cc3C)CC2)cc1OC | – | 0.143%
CCCCn1c(SCC(=O)N2CCC(C(=O)OCC)CC2)nc2cc(S(N)(=O)=O)ccc21 | – | -7.54%
Cc1ccc(-c2cc(C(=O)N3CCC4(CC3)OCCO4)no2)cc1 | – | -6.91%
C[C@@H]1NS(=O)(=O)c2cc(Cl)ccc2O[C@@H]1c1ccccc1 | – | 8.02%
Cc1cc(NC(=O)c2cc3ccccc3o2)no1 | – | 0.981%
Cc1ccc(S(=O)(=O)NC2CCCCCC2)cc1 | – | -0.44%
O=C(CSc1nc2ccccc2c(=O)n1-c1ccc(F)cc1)NC1CC1 | – | -11.8%
CCN(CC)c1ccc(C(=O)N/N=C/c2ccc(N3CCOCC3)cc2)cc1 | – | 1.15%
Cc1cccc(N=C2NC(=O)/C(=C/c3cn(C)c4ccccc34)S2)c1 | 14.1 µM (active) | –
Cc1ccc(NC(=O)C(C)OC(=O)C2CC3CCCC(C2)C3=O)cc1S(=O)(=O)N1CCOCC1 (configuration not stated) | – | 7.06%
O=S1(=O)CCOC[C@H](Cc2ccccc2)N1Cc1ccccc1Br | – | -7.83%
CN(C(=O)COC(=O)c1nc(Cl)ccc1Cl)C1CCS(=O)(=O)C1 (configuration not stated) | – | -7.4%
CCc1ccc(Nc2n[n+](-c3ccccc3)c(-c3cccc(Cl)c3Cl)s2)cc1 | 10 µM (active) | –
CCCC(NCC(=O)Nc1ccccc1C(=O)NC1CC1)c1ccccc1 (configuration not stated) | – | -16.5%
O=C(NCCSc1ncc(-c2ccccc2)[nH]1)c1ccco1 | – | -7.56% [at 8.37 µM]
O=C(N/N=C/c1ccc([N+](=O)[O-])o1)c1cn(-c2ccccc2)nc1-c1ccc(F)cc1 | – | -13.3%

Compound | Potency | activity change, negative = inhibition
O=C(/C=C/NNC(=O)c1cccc(Br)c1)c1ccccc1 | 10 µM (active) | –
c1ccc2c(NCC3CCCO3)nc(-c3ccncc3)nc2c1 (configuration not stated) | 10 µM (active) | –
O=C(COC(=O)Cn1[nH]c(=O)c2ccccc2c1=O)Nc1ncc(Cl)cc1Cl | – | 2.09%
N[C@@H](Cc1ccccc1)C(=O)N1CCOCC1 | – | 1.81%
O=C(CN1CCOCC1)Nc1ccccc1 | – | -2.17%
CCCCOc1ccc(CON(C(C)=O)C(C)=O)cc1Cl | – | -1.6%
Cc1cc(N2CCN(c3ccccc3)CC2)nc(N2CCOCC2)n1 | – | -27.5%
Cc1nn2c(NCCN(C)C)c3c(nc2c1-c1ccccc1)CCC3 | 12.6 µM (active) | –
Cc1nn(-c2ccccc2)nc1C(=O)OCC(=O)N1CCCCC1C (configuration not stated) | – | -26.6%
Cc1noc(C)c1S(=O)(=O)N1CCCC(C(=O)Nc2nccs2)C1 (configuration not stated) | – | 0.314%
Cc1ccc(CSc2ccc(S(=O)(=O)N3CCCCC3)cn2)cc1 | – | -5.06%
COc1ccc(-c2cc(C(=O)N/N=C/c3cccnc3)c3ccccc3n2)c(OC)c1 | – | -20.3%
NC(CSC1(c2ccccc2)c2ccccc2-c2ccccc21)C(=O)O (configuration not stated) | – | 7.2%
COCCn1c(SC(C)C(=O)NC2CC2)nnc1-c1cccc(C)c1 (configuration not stated) | – | 9.78%
C[C@@H]1CN([C@@H](C)CO)C(=O)c2cc(NC(=O)C3CC3)ccc2O[C@H]1CN(C)C | – | 19.1%
CNC(=O)NC(=O)C(C)N1CCN(C/C=C/c2ccccc2)CC1 (configuration not stated) | – | 2.6%
O=C(OCCOCn1cc(Br)c(=O)[nH]c1=O)c1ccccc1 | – | 7.07%
CC(OC(=O)c1ccccc1NCCO)C(=O)Nc1ccnn1C(C)C (configuration not stated) | – | -14.7%
COC(=O)c1c(NC(=O)CCN2CCOCC2)sc2c1CCCC2 | – | -13.5%
c1ccc(Cc2cc[n+](Cc3ccccc3)cc2)cc1 | – | 20.7%
CSc1ncccc1C(=O)Nc1cccc(S(=O)(=O)N2CCOCC2)c1 | – | 1.96%
CC(C)COc1ccc(C(=O)OCC(=O)NCCC2=CCCCC2)cc1 | – | 6.35%
Cc1ccc(C(=O)NCC(c2cccs2)N(C)C)cc1S(=O)(=O)N1CCOCC1 (configuration not stated) | – | 0.639%
